Several values for one entry are separate records, joined by “and”; a condition that tells them apart may be missing. Identical values can stand only once. Records with an inconclusive call do not appear. Entries that show only a call come without a potency. The source holds several records for some structures; these can differ, active in one and inactive in another. Activity calls are given as the source filed them. Calls follow the shape of the full dose curve. Starred links: 1 amine or outer side, 2 acyl side, 3 side chain; linkers in the order of their positions; H or OH if unused. Positions of bridges follow the written chain, without caps; N, C: chain ends. Non-standard residues stand in square brackets, D forms with d. Residues, ends and D or L forms follow the SMILES beside them. Chains are numbered I, II in the order given. Actinocin(9to1) = Cc1c2oc3c(C)ccc(C(=O)[*:1])c3nc-2c(C(=O)[*:2])c(N)c1=O; NMeV = CN[C@H](C(=O)O)C(C)C; Sar = CNCC(=O)O
Potency is read from the fitted curve at half-maximal effect.

The nature of the experiment: qHTS assay for small molecule disruptors of the mitochondrial membrane potential - cell viability (AID 720634). Also: nearly all actives have a fitted effect of over 20% in size. The note with it: HepG2 viability, ATP luminescence (CellTiter-Glo), 1 h; series mostly up to 83.2 µM. The source says: U.S. Tox21 Program National Center for Advancing Translational Sciences [NCATS] NIH Chemical Genomics Center [NCGC] U.S. Environmental Protection Agency [EPA] National Institutes of Environmental Health Sciences [NIEHS] National Toxicology Program [NTP] U.S. Food and Drug Administration [FDA] Tox21 Assay Overview: Mitochondrial membrane potential (MMP), one of the parameters for mitochondrial function, is generated by mitochondrial electron transport chain that creates an electrochemical gradient by a series of redox reactions. This gradient drives the synthesis of ATP, a crucial molecule for various cellular processes. Measuring MMP in living cells is commonly used to assess the effect of chemicals on mitochondrial function; decreases in MMP can be detected using lipophilic cationic fluorescent dyes. […] The dye accumulates in the mitochondria of healthy cells as aggregates, with red fluorescence. The mitochondrial potential decreases and the dye could not accumulate in the mitochondria and remains in the cytoplasm in monomers, with green fluorescence. In addition to the mitochondrial potential assay, these cells were also used to test the cytotoxicity by determining the cell viability in the culture based on the quantitation of ATP present. The cytotoxicity was measured in the same assay well of MMP assay.
Tox21 Assay Protocol Summary: 2,000 HepG2 cells in 5 uL/well were dispensed into black, clear-bottom 1536-well plates using a Multidrop Combi (Thermo Scientific) dispenser. The assay plates were incubated for an overnight at 37 C to allow cells to attach to the wells, followed by the transfer of 23 nL compound or DMSO vehicle by a pin tool (Kalypsys). The plates were incubated for 1 hr at 37 C and 5% CO2, followed by the addition of 5 uL of 2X m-MPI dye into each well using Flying Reagent Dispenser (Aurora Discovery) and then CellTiter-Glo reagent was added at 4 uL/well and incubated 30 min at room temperature. Then luminescence intensity was quantified on a ViewLux CCD-based plate reader.
A general note: Quantitative high-throughput screening tests each substance at several concentrations.
Regarding `Nc1nc(=S)c2[nH]cnc2[nH]1`, the Potency result was “inactive”.

With `Cc1scc2c1N(C(=O)CN1CCN(C)CC1)c1ccccc1NC2=O`, the Potency entry was “inactive”.

`O=C1Nc2ccccc2C1(c1ccc(O)cc1)c1ccc(O)cc1`: the Potency result was “inactive”.

Take `O=C(O[C@@H]1Cc2c(O)cc(O)cc2O[C@@H]1c1cc(O)c(O)c(O)c1)c1cc(O)c(O)c(O)c1`: the Potency entry was “inactive”.

As for `CCC(CO)(CO)COCC(CC)(CO)CO`, the Potency entry is “inactive”.

For `CCCCN(CCO)CCCC`, the Potency result is “inactive”.

As to `COC(=O)/C=C/c1ccccc1`, the Potency entry is “inactive”.

Regarding `CC(C)(C)NC(=O)[C@@H]1CN(Cc2cccnc2)CCN1C[C@@H](O)C[C@@H](Cc1ccccc1)C(=O)N[C@H]1c2ccccc2C[C@H]1O`, the Potency is 13.3 µM (active) and inactive.

As to `NCCO`, the Potency entry was “inactive”.

As to `COc1ccc(COC(C)=O)cc1`, the Potency result is “inactive”.

Consider `CC(=O)OCC1=C(C(=O)O)N2C(=O)[C@@H](NC(=O)Cc3cccs3)[C@H]2SC1`, for which the Potency entry was “inactive”.

In the case of `CO[Si](OC)(OC)c1ccccc1`, the Potency entry was “inactive”.

For `c1ccc2n[nH]nc2c1`, the Potency result was “inactive”.

For `Cc1ccc(-c2cc(C(F)(F)F)nn2-c2ccc(S(N)(=O)=O)cc2)cc1`, the Potency was 11.9 µM (active) and 12.1 µM (active) and 30.6 µM (active).

`CCc1cc(C(C)(C)C)c(O)c(C(C)(C)C)c1`: the Potency entry was “inactive”.

`COC(c1ccccc1)(c1ccccc1)[C@H](Oc1nc(C)cc(C)n1)C(=O)O`: the Potency entry was “inactive”.

`Cc1cccc([N+](=O)[O-])c1C(=O)O`: the Potency entry was “inactive”.

As for `CCCCCCC(O)CCCCCCCCCCC(=O)O` (stereo not given), the Potency entry is “inactive and 54.5 µM (active)”.

As to `OCC(CO)N[C@H]1C[C@](O)(CO)[C@@H](O)[C@H](O)[C@H]1O`, the Potency entry is “inactive”.

With `CC(COc1ccccc1)N(CCCl)Cc1ccccc1` (stereo not given), the Potency entry was “inactive”.

Turning to `Oc1c(Cl)cc(Cl)cc1Sc1cc(Cl)cc(Cl)c1O`, the Potency was 13.7 µM (active) and inactive.

In the case of `Cc1c2oc3c(C)ccc(C(=O)N[C@@H]4C(=O)N[C@H](C(C)C)C(=O)N5CCC[C@H]5C(=O)N(C)CC(=O)N(C)[C@@H](C(C)C)C(=O)O[C@@H]4C)c3nc-2c(C(=O)N[C@@H]2C(=O)N[C@H](C(C)C)C(=O)N3CCC[C@H]3C(=O)N(C)CC(=O)N(C)[C@@H](C(C)C)C(=O)O[C@@H]2C)c(N)c1=O` (I: T[dV]P[Sar][NMeV] / II: T[dV]P[Sar][NMeV]; ester I:1-I:C, II:1-II:C; linker I:N-II:N via Actinocin(9to1)), the Potency entry was “inactive”.

As for `O=Cc1ccc(Cl)cc1`, the Potency result is “inactive”.

As to `O=C(O)CP(=O)(O)O`, the Potency result is “inactive”.

As to `CC(C)(C)NCC(O)c1cc(O)cc(O)c1` (stereo not given), the Potency entry was “inactive”.

Take `OCCOCCN1CCN(C(c2ccccc2)c2ccc(Cl)cc2)CC1` (stereo not given): the Potency entry was “inactive”.

Turning to `C=CC(=O)OCCCCCCOC(=O)C=C`, the Potency result is “inactive”.

Regarding `CC(C(O)c1ccc(O)cc1)N1CCC(Cc2ccccc2)CC1` (stereo not given), the Potency entry was “inactive”.

For `O`, the Potency result was “inactive”.

As for `[Cl][In]([Cl])[Cl]`, the Potency entry was “inactive”.

As for `CCCCC/C=C/CC1CC(=O)OC1=O` (stereo not given), the Potency result was “inactive”.

Turning to `Cc1occc(=O)c1OC(=O)C(C)C`, the Potency entry is “inactive”.

Take `CC(=O)O[C@]1(C(C)=O)CC[C@H]2[C@@H]3C[C@H](C)C4=CC(=O)CC[C@]4(C)[C@H]3CC[C@@]21C`: the Potency entry was “inactive”.

As for `Cc1ccc(S(=O)(=O)Oc2ccc(N=Nc3ccc(-c4ccc(N=Nc5c(O)ccc6cc(S(=O)(=O)O)cc(S(=O)(=O)O)c56)c(C)c4)cc3C)cc2)cc1`, the Potency entry was “inactive”.

On to `Cc1ccnc2c1NC(=O)c1cccnc1N2C1CC1`, for which the Potency result is “inactive”.

Take `Cc1cc(C(C)(C)C)c(O)c(C(C)(C)C)c1`: the Potency entry is “inactive”.

As for `NNCCc1ccccc1`, the Potency entry was “inactive”.

For the compound `CC1COC(=O)O1` (stereo not given), the Potency entry was “inactive”.

With `Cc1c(O)cccc1C(=O)N[C@@H](CSc1ccccc1)[C@H](O)CN1C[C@H]2CCCC[C@H]2C[C@H]1C(=O)NC(C)(C)C`, the Potency entry is “inactive”.

Take `CC(C)C(=O)c1c(C(C)C)nn2ccccc12`: the Potency entry is “inactive”.

These data come from PubChem BioAssay (Tox21).
